Sampled rows, rich in hits. Any-hit rate of the full collection: about 10%.
HP1b chromo inh: HP1-beta chromodomain-methylated histone interaction inhibition | P83916 | AlphaScreen HP1-beta / biotin-H3K9me3 peptide binding | Potency, µM (titrated, usually from 114 µM), actives largely listed as inhibitors | 390,000 tested, 0.56% active; further: nearly all actives have a fitted effect of over 70% in size
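HP1-beta protein (50 nM final) preincubated 30 min at room temperature with biotinylated H3(1-18)K9me3 peptide (50 nM) in PBS pH 7.4, 0.01% Tween-20, then compound added for 30 min. AlphaScreen streptavidin donor/nickel chelate acceptor beads (10 ug/mL final), 30 min dark, luminescence read.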
G9a block: inhibitors of human histone lysine methyltransferase G9a | G9a H3K9 monomethylation, AlphaScreen, 2 h | Potency, µM (highest dose often 102 µM), most hits filed as inhibitors | AID 504332 | 350,000 tested, 8.8% active; further: nearly all actives have a fitted effect of over 75% in size
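Readings reflect AlphaScreen signal from monomethyl-H3K9 antibody detection. HMT at 20 nM; substrate b-H3K9 500 nM; cofactor SAM 20 uM; 2 h RT reaction; compounds tested as titrations in qHTS with 15 min preincubation.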
JMJD2A Tudor inh: blocks the human JMJD2A Tudor domain | AlphaScreen JMJD2A-Tudor / H3K4me3 peptide binding | Potency, µM (highest dose often 114 µM), usual class: inhibitors | 390,000 tested, 4.4% active | AID 504339; further: nearly all actives have a fitted effect of over 50% in size
CtBP-E1A inh: inhibitors of CtBP/E1A interaction; AlphaScreen GST-E1A/His-CtBP binding, 1536-well; active compounds read low; activity change, % (test concentration not listed); 340,000 tested, 0.49% active; in the data active means activity change below about -65%; inconclusive means mostly about -30% to -63%
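AlphaScreen with 125 nM GST-E1A and 125 nM His-CtBP (5X stocks) in Tris pH 8.0, 300 mM NaCl, BSA, Tween 20, TCEP. Compounds preincubated 2 h at 37 deg C, then glutathione donor/nickel acceptor beads added for 1 h at 37 deg C in dark.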
Six1-Eya2 inh: Six1/Eya2 interaction inhibition. activity change, % (concentration not given with the values). Q15475+O00167. AlphaScreen GST-Six1/His-Eya2 binding, biochemical; active compounds read low. 360,000 tested, 0.56% active. AID 651725; in the data active means activity change below about -65%; inconclusive means mostly about -30% to -63%
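Six1/Eya2 binding was read as AlphaScreen signal after compounds were pinned into GST-Six1 plus His-tagged Eya2 (5X stock 250/500 nM) in pH 8.0 Tris/NaCl/TCEP buffer, beads added, then incubated 1 h, 37 C, dark.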
BAZ2B block: BAZ2B (human) inhibition | Q9UIF8 | AlphaScreen BAZ2B-H3K14Ac peptide displacement | Potency, µM (highest dose often 114 µM), actives largely listed as inhibitors | 360,000 tested, 4.4% active | AID 504333; further: nearly all actives have a fitted effect of over 60% in size
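AlphaScreen displacement of biotin-H3(5-23)K14Ac peptide (50 nM final) from BAZ2B (50 nM final) in PBS pH 7.4, 0.01% Tween-20; complex preformed 30 min RT, then compounds (top 110 uM) 30 min RT, beads 20 min dark.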
A number is an active result; i = inactive; ? = inconclusive; nt = no result shown; [ ] = dose if it differs, or a comment. Unless noted, the call rests on the fitted dose curve; in most records, active means well fitted inhibition curve with a large enough effect; inconclusive means small, poorly fitted or top-dose-only effect; inactive means no such curve, though single readings can be large or run the other way.

SMILES	HP1b chromo inh	G9a block	JMJD2A Tudor inh	CtBP-E1A inh	Six1-Eya2 inh	BAZ2B block
COc1cccc(CN2CCc3ccc(NC(=O)CCc4ccc(C)cc4)cc3C2)c1O	i	40µM	i	i	i	?
CC(C)C(=O)Nc1nnc(Cc2c[nH]c3ccccc23)s1	i	i	i	i	i	i
Cc1cccc(C(O)c2ncc(-c3ccccc3)[nH]2)c1C (stereo not given)	nt	nt	nt	i	i	nt
NS(=O)(=O)c1ccc(CCNC(=O)Cc2ccc(Cl)cc2)cc1	i	nt	i	i	i	i
CCCCCCC(=O)Nc1nc(C)c(-c2csc(Nc3cc(OC)ccc3OC)n2)s1	i	?	50µM	i	i	?
NC(=O)CC(NC(=O)c1ccccc1)c1ccc(NC2CCCCCCC2)c([N+](=O)[O-])c1 (stereo not given)	i	nt	i	i	i	?
CC1(C)CC(=O)c2cc(C#N)c(=O)n(-c3ccc(Cl)cc3)c2C1	i	14µM	i	nt	nt	i
CN(C)c1cc(Cl)c2nonc2c1N	?	40µM	?	?	?	50µM
C/C(CC(=O)Nc1ccccc1C(F)(F)F)=N\NC(=O)c1cnccn1	i	nt	i	i	i	nt
CCN1CCN(CCNC(=O)c2ccc(/C=C3/Sc4ccccc4N(Cc4cccc(Cl)c4)C3=O)cc2)CC1	?	39.8µM	22.4µM	i	i	i
CCCCNC(=O)C1C(c2ccc(C(F)(F)F)cc2)=Nc2ccccc2N1C(C)=O (stereo not given)	nt	nt	nt	i	i	nt
Cc1nc(-c2ccc(NC(=O)/C=C\C(=O)O)cc2)cs1	i	35µM	?	i	i	i
Cc1cccc(C(=O)NC(=S)NNC(=O)c2cccs2)c1	?	7.1µM	25µM	i	i	i
Cc1cccc(N(C)C(=O)CN(C)S(=O)(=O)c2ccc3[nH]c4c(c3c2)CCCC4)c1	?	11µM	?	nt	nt	?
Cc1ccc(CNC(=O)CS(=O)(=O)Cc2nc(-c3ccccc3C)oc2C)cc1	i	i	i	nt	nt	i
COc1ccc(C2C(C(=O)Nc3ccccc3)=C(C)Nc3c(C(=O)Nc4ccccc4)cnn32)cc1 (stereo not given)	i	i	i	nt	nt	i
COc1ccc(-n2cc(C(=O)NCc3ccccc3)c3ccccc3c2=O)cc1	i	?	?	nt	nt	i
CC1CCCC(NC(=O)CN(C)S(=O)(=O)c2cnc[nH]2)C1C (stereo not given)	i	i	i	i	i	i
CNS(=O)(=O)c1ccc(NCC2COc3ccccc3O2)c([N+](=O)[O-])c1 (stereo not given)	i	16µM	i	i	i	50µM
CCOC(=O)N1CCN(C(=O)c2ccc3ccccc3c2)CC1	i	nt	i	i	i	i
Fc1ccccc1Nc1n[nH]c(=S)s1	45µM	2.8µM	2.8µM	i	i	50µM
Oc1cc(O)c(CN2CCOCC2)cc1CN1CCOCC1	71µM	nt	79µM	i	i	nt
CCOC(=O)c1cc(S(=O)(=O)N(C)c2ccccc2)[nH]n1	i	?	i	nt	nt	i
CCOc1c(O)ccc(/C=C2\SC(=S)NC2=O)c1[N+](=O)[O-]	?	14.1µM	?	i	i	39.8µM
COc1cccc(/C=N/NC(=O)c2cnccn2)c1O	i	i	i[11.4 µM]	-65.2	-91.9	79.4µM
SMILES	HP1b chromo inh	G9a block	JMJD2A Tudor inh	CtBP-E1A inh	Six1-Eya2 inh	BAZ2B block
O=C(CSc1nnc2scc(-c3ccccc3)n12)c1ccc2c(c1)OCCO2	i	89.1µM	i	i	i	i
CCOc1ccc(C(=S)NC2CCCCC2)cc1OCC	?	7.9µM	79µM	i	i	?
CC(C)CSc1nc(N)nc2c1ncn2C1OC(CO)C(O)C1O (stereo not given)	i	nt	i	i	i	nt
Cc1ccc(Cl)cc1N1CCN(S(=O)(=O)c2cn(C)cn2)CC1	i	i	i	i	i	i
O=C(NC(CO)(CO)CO)c1coc(=O)c(Br)c1	i	i[2.33 µM]	i	i	i	i
CCc1ccc(C(=O)OCC(=O)NCCNC(=O)COC(=O)c2ccc(CC)cc2)cc1	i	nt	i	i	i	i
C/C(=C\C(=S)Nc1ccccc1)Nc1ccc2ccccc2c1	?	i	79.4µM	i	i	25.1µM
O=C(Oc1c(CN2CCOCC2)cc(Cl)c2cccnc12)c1ccccc1	i	i	?	-78	?	25µM
Cc1c(N(C)S(=O)(=O)c2cc(C(=O)Nc3ccccn3)ccc2Cl)c(=O)n(-c2ccccc2)n1C	i	?	i	i	i	i
S=c1[nH]nc(Cn2nnc3ccccc32)n1-c1ccc(Cl)cc1	i	11.2µM	i	i	i	i
c1ccc(-c2cnnn2-c2ccccc2)cc1	i	i	i	i	i	i
Cc1nc2c(C(=O)NCCc3ccccc3)c[nH]n2c(=O)c1Cl	i	50.1µM	i	i	i	i
O=C(O)c1cc(-c2ccc(N3CCOCC3)cc2)nn1-c1ccc(F)cc1F	i	45µM	i	i	i	i
Cc1[nH]c2ccc(C(=O)OC(C)C(=O)N(C)c3ccccc3)cc2c1C (stereo not given)	?	i[0.501 µM]	?	i	?	50µM
COc1cc(-c2noc(-c3ccc(NCc4cccnc4)c([N+](=O)[O-])c3)n2)cc(OC)c1OC	i	?	i	nt	nt	?
O=S(=O)(Nc1nc2c(s1)CCCC2)c1ccc2ccccc2c1	i	50.1µM	?	i	i	?
O=C(CNC(=O)c1ccco1)Nc1ccc2c(c1)OCCO2	i	i[0.501 µM]	i	i	i	i
CC(C)[C@H](NC(=O)OC(C)(C)C)C(=O)N/N=C/c1cccc2nccnc12	i	4.5µM	i	i	i	i
CCc1nnc2c3ccccc3nc(Nc3ccccc3OC)n12	i	i	i	nt	nt	i
O=C(c1ccc2ncsc2c1)N1CCCCC1	i	i	i	i	i	i
Cc1ccc(O)c(NC(=O)c2ccc(Br)c(S(=O)(=O)N3CCCCC3)c2)c1	i	?	?	nt	nt	17.8µM
Cc1ccc(NC(=O)c2ccc(-c3cccc(Cl)c3C)o2)cc1	i	i	i	nt	nt	i

Screens from PubChem BioAssay.
